Assay in all cases: NCI-60 one-dose screen, 48 h (100 = growth as untreated, 0 = no growth, -100 = all killed)
Holding throughout (settings): 10 µM

Test [1] relates to NCI-H23 lung.
Test [2] deals with NCI-H226 lung.
The test system of test [3] is NCI-H322M lung.
Test [4] relates to HOP-62 NSCLC.
Test [5] concerns NCI-H460 lung.
Test [6] relates to NCI-H522 lung.
Test [7] has as its system A549/ATCC NSCLC.
In test [8] the test system is 786-0 renal.
The subject of test [9] is COLO 205 colon.
Test [10] deals with DU-145 prostate.
The test system of test [11] is K-562 leukemia.
The test system of test [12] is MALME-3M melanoma.
For test [13], the system named is MDA-MB-231 breast.
The test system of test [14] is RXF 393 renal.
The test system of test [15] is SF-268 CNS.
Test [16] relates to SF-295 CNS.
In test [17] the test system is SF-539 CNS.
Test [18] relates to UACC-257 melanoma.
The test system of test [19] is M14 melanoma.

Data on 9 molecules can be found in PubChem BioAssay (NCI).

This is part of a sample that, as a whole, favours compounds with a hit. Of some 83,000 tested, about 20% had one in any assay.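 A percent growth of 40 corresponds to 60% growth inhibition; 0 means no net growth; -100 means all cells died. Active threshold: below 10.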 A number with no mark means an inactive call. Active and inactive are the calls of the source.

Turning to `Cc1ccc(Cl)cc1NC(=O)N(C)CCO`, the growth in [1] is 110%; in test [2], 115%; in test [3], 116%; in test [4] it was 109%; in test [5], 108%; in test [6] it was -7.39% (active). Moreover, the growth was 59.5% in test [7]; 109% in [8]; 144% in test [9]; 131% in test [10]; 98.5% in test [11]; 134% in test [12]. The growth was 118% in test [13]; 112% in test [14]; 126% in test [15]; 121% in test [16]; 91.9% in test [17]; 110% in test [18]. For the same molecule, the growth in test [19] was 107%.

Consider `COc1cc(C(=O)NC(=S)Nc2ccc3ccccc3c2)cc(OC)c1OC`, for which the growth in test [1] was 82.5%; in test [2] it was 88.9%; in test [3], 101%; in [4], 95.8%; in [5], 107%; in test [6] it was -23.4% (active). Moreover, the growth in [7] is 89.7%; in test [8], 116%; in [9] it was 84.2%; in test [10], 102%; in test [11] it was 88%; in test [12], 90.1%. Also, the growth in [13] is 100%; in [14], 94.5%; in [15] it was 103%; in test [16], 44.7%; in [17], 93.1%; in [18], 90.7%. For the same molecule, in test [19], the growth was 115%.

For `COC(=O)c1cccnc1`, the growth in [1] was 95.6%; in test [2], 98%; in [3], 106%; in test [4] it was 99.4%; in [5], 105%; in test [6], 78.2%. Also, the growth in test [7] is 91.9%; in test [8] it was 87.1%; in test [9], 95.3%; in test [10], 107%; in test [11], 113%; in test [12] it was 112%. Besides, the growth was 100% in test [13]; 105% in test [14]; 95.4% in [15]; 110% in test [16]; 91.1% in test [17]; 90.4% in test [18]. In addition, the growth in test [19] is 93.9%.

For `N#C/C(=C\c1cc(O)c(O)c(O)c1)C(N)=O`, the growth was 102% in [1]; 108% in test [2]; 110% in test [3]; 97.2% in test [4]; 110% in test [5]; 76.5% in test [6]. The growth was 105% in test [7]; 94.6% in [8]; 104% in [9]; 93.6% in test [10]; 71.9% in test [11]; 115% in test [12]. Moreover, the growth in [13] is 102%; in test [14] it was 99.6%; in test [15], 107%; in test [16], 87.7%; in test [17], 94%; in test [18], 105%. Besides, the growth in test [19] was 92.2%.

As for `O=C(c1ccccc1)C1CCC1`, the growth in test [1] was 102%; in test [2], 102%; in test [3], 101%; in [4], 94.5%; in [5], 107%; in test [6] it was 85.9%. For the same molecule, the growth in [7] is 71.6%; in test [8], 107%; in [9], 112%; in test [10], 117%; in test [11], 99.3%; in test [12], 117%. Besides, the growth was 98.3% in test [13]; 109% in [14]; 100% in test [15]; 104% in test [16]; 103% in test [17]; 102% in test [18]. In test [19], the growth was 108%.

Turning to `O=C(/C=C\c1ccc(O)cc1)c1ccccc1`, the growth in [1] is 102%; in test [2], 107%; in [3] it was 101%; in [4] it was 110%; in [5] it was 113%; in test [6] it was -31.4% (active). The growth in test [7] is 94.2%; in test [8], 97.8%; in [9] it was 98%; in test [10] it was 101%; in test [11] it was 99.2%; in test [12], 82.7%. Further, the growth in test [13] is 92.4%; in [14], 110%; in test [15] it was 90%; in test [16], 110%; in test [17], 92.3%; in [18], 98%. For the same molecule, the growth in test [19] is 72.8%.

In the case of `CN(C)C(=O)Oc1cccc([N+](C)(C)C)c1`, the growth in test [1] was 109%; in test [2] it was 92.8%; in test [3] it was 129%; in test [4] it was 100%; in [5], 113%; in [6], 109%. Also, the growth in [7] is 102%; in test [8], 116%; in test [9], 109%; in test [10], 113%; in [11], 104%; in test [12], 131%. Besides, the growth is 91.1% in [13]; 114% in test [14]; 106% in [15]; 96.8% in test [16]; 106% in test [17]; 97.8% in [18]. Also, the growth in test [19] is 126%.

Regarding `S=c1sc2ccccc2n1CN1CCCCC1`, the growth in test [1] is 95.9%; in [2], 92.9%; in test [3], 99.1%; in [4], 89.7%; in [5], 102%; in test [6] it was 82.3%. Besides, the growth was 99.2% in test [7]; 105% in test [8]; 103% in test [9]; 99.8% in test [10]; 124% in test [11]; 86.6% in [12]. The growth is 98.4% in test [13]; 110% in test [14]; 92.5% in test [15]; 102% in test [16]; 105% in test [17]; 104% in test [18]. Besides, in test [19], the growth was 100%.

Consider `Cc1ccc(C(=O)N/N=C/c2ccc3c(c2)OCO3)cc1`, for which the growth in test [1] is 91%; in test [2], 101%; in [3] it was 98.8%; in [4], 97.5%; in test [5], 96.6%; in test [6] it was 80.9%. Further, the growth is 97.7% in [7]; 99.8% in test [8]; 113% in [9]; 112% in test [10]; 73.3% in test [11]; 108% in [12]. Moreover, the growth is 90.5% in test [13]; 102% in [14]; 96% in [15]; 115% in test [16]; 103% in [17]; 115% in test [18]. Moreover, the growth in [19] was 93%.
